Screening data deposited in PubChem by National Center for Advancing Translational Sciences (NCATS).
The list is not random: actives were taken first. Their share in the collection is about 1.2%.
CtBP-E1A inh: blocks the CtBP interaction with E1A; AlphaScreen GST-E1A/His-CtBP binding, 1536-well; active compounds read low; 340,000 tested, 0.49% active; AID 651724; activity change, % (test concentration not listed)
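Protein mix (5X: 125 nM each GST-E1A, His-CtBP) was incubated with pinned compound 2 h at 37 deg C in dark, in 50 mM Tris pH 8.0 buffer with 300 mM NaCl. Glutathione donor and nickel acceptor beads followed; AlphaScreen signal read after 1 h.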
Six1-Eya2 inh: blocks human Six1 binding to Eya2. Q15475+O00167. AlphaScreen GST-Six1/His-Eya2 binding, biochemical; active compounds read low. activity change, % (concentration not given with the values). 360,000 tested, 0.56% active. AID 651725
Target sequence (O00167 whole entry, looked up): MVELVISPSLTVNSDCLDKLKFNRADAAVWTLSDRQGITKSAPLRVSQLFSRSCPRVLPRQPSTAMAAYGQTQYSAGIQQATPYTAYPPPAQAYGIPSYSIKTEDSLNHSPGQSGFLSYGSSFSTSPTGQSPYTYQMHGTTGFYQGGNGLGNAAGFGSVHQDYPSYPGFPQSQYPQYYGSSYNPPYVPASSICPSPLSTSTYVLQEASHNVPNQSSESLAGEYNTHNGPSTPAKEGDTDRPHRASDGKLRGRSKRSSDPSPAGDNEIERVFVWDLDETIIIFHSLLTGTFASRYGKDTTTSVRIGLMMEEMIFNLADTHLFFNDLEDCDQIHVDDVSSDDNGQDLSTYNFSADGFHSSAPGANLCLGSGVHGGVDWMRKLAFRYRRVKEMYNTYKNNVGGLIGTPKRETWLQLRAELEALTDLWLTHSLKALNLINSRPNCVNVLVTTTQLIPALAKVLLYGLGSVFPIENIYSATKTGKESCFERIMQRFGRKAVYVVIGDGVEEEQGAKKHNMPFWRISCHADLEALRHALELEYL
Target sequence (Q15475 whole entry, looked up): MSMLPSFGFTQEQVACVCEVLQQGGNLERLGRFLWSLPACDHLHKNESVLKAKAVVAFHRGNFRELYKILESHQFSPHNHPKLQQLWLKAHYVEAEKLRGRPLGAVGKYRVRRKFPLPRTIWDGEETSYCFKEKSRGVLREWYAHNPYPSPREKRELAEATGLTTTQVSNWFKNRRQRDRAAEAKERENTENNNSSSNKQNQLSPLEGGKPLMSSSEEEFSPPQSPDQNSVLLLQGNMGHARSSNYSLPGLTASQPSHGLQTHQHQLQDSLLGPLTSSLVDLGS
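GST-Six1 + His-Eya2 (5X stock: 250/500 nM); Tris pH 8.0, 300 mM NaCl, 0.05% BSA, 0.02% Tween 20; GSH donor/Ni acceptor beads; 1 h 37 °C dark; AlphaScreen readout.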
Akt phos inh: Akt phosphorylation inhibition. Neuro2A IGF-stimulated pAkt S473 HTRF, 20 min; active compounds read low. activity change, % for hits at 50 µM. 360,000 tested, 0.32% active; in the data active = activity change below about -80%; inconclusive = mostly about -51% to -80%
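Neuro2A cells in DMEM with 0.5% FBS, overnight at 37 deg C, given compound at single 50 µM final, then IGF (6 nM final) for 20 min at 37 deg C. Lysed; phospho-Akt Ser473 by HTRF after 24 h, 665/615 ratio.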
CCT modulator: cytosolic chaperonin activity modulation. 360,000 tested, 0.3% active. activity change, % (concentration not given with the values), hits read low. purified chaperonin ATPase assay, HTRF ADP detection, 30 min; in the data active = activity change below about -30%
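TRiC (40 or 20 nM final, by batch activity) in 30 mM Tris pH 7.4, 100 mM KCl, 5 mM MgCl2, 1 mM DTT was treated with compound at 76 uM single dose, then 10 uM ATP, 30 min at 37 °C. ADP was read by HTRF Transcreener.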
* = called active by the depositor; i = inactive; ? = inconclusive; / = no result given. Cut-off read from the data, not from the text of the source, unless noted: active = activity change below about -65%; inconclusive = mostly about -30% to -63%; inactive = weaker than that. % is set by controls: 0 for no effect and ±100 for the full control effect.

SMILES	CtBP-E1A inh	Six1-Eya2 inh	Akt phos inh	CCT modulator
CCC1(C)CC(=O)N(c2ccc(F)c(Cl)c2)C(=O)C1	8	3	i	1
CCOC(=O)/C(=C/Nc1ccc(F)c(F)c1)[N+](=O)[O-]	-4	6	i	-1
N=C1/C(=C\c2ccc(OC(=O)c3ccccc3)cc2)C(=O)N=C2SC(N3CCOCC3)=NN12	-25	-10	i	0
CSCCC(N=C1NS(=O)(=O)c2ccccc21)C(=O)NCCc1ccccc1 (stereo not given)	1	4	i	0
CCOc1cc(C(=O)OCC(=O)N(C)c2ccccc2)cc(OCC)c1OCC	4	9	i	-10
C=C(C)C(=O)Nc1cccc(C2=NOC3(C2)C[C@H](C(N)=O)N(C(=O)/C=C/C)C3)c1 (stereo not given in full)	0	-4	i	-50*
O=c1n(Cc2ccccc2)c(O)c2n1Cc1ccccc1N=C2c1ccccc1	-4	-7	i	-40*
C=CCn1c(N/N=C/c2ccc(O)cc2)nc2ccccc2c1=O	-2	-2	i	-1
N#Cc1ccccc1S(=O)(=O)c1ccccc1C(=O)Nc1ccccc1	-5	9	i	0
Cc1ccccc1NC(=S)N/N=C/c1ccc(O)cc1O	-97*	-89*	i	-2
CC(=NNC(=S)N1CCN(C2CCCCCC2)CC1)c1ccccn1	0	-92*	i	0
Cc1ccc(S(=O)(=O)N(C)CC(=O)N2CCCCCC2)cc1	/	-1	i	0
O=C(N[C@@H]1CC[C@@H](CCn2cc(-c3ccccc3)nn2)O[C@@H]1CO)c1cnccn1	4	5	i	/
CC(=O)OCC1OC(Sc2cccc3cccnc23)C(OC(C)=O)C(OC(C)=O)C1OC(C)=O (stereo not given)	-85*	-85*	i	0
Cc1ccc(-c2nn(-c3ccccc3)cc2CSC(=N)N)cc1	16	29	i	-59*
CCN1C(=O)/C(=C2\SC(=S)N(NC(=O)c3ccccc3O)C2=O)c2ccccc21	-97*	-90*	i	0
CCOC(=O)C(NC(=O)c1ccccc1)(Nc1cc(C)on1)C(F)(F)F (stereo not given)	3	3	-129%*	0
CCC(C(=O)Nc1ccccc1C(=O)N1CCCC1)N1C(=O)c2ccccc2C1=O (stereo not given)	5	5	i	-1
Nc1ccn([C@@H]2O[C@H](CNCC3=CCOc4ccc(O)cc43)[C@@H](O)[C@H]2O)c(=O)n1	4	1	i	-3
COc1ccc(C(=O)N2CCN(c3ccccn3)CC2)cc1[N+](=O)[O-]	0	-4	i	-1
CC(=O)Oc1ccccc1Cn1c(C)c(C(=O)N(C)Cc2ccc(F)cc2)sc1=O	5	1	i	-1
CCOC(=O)c1ccc(NC(=O)CSc2nc(C)cc(=O)[nH]2)cc1	-1	-9	i	0
COc1cc2cc(-c3ccc(OC)c(OC)c3C)nc(N)c2cc1OC	-13	-23	i	1
Cc1ccc2nc(NC(=O)CN(C)S(=O)(=O)c3cccc4nsnc34)sc2c1	-13	-11	-101%*	0
CSCC[C@H](NC(=O)CCNC(C)=O)c1nc2ccccc2[nH]1	9	5	i	-1
SMILES	CtBP-E1A inh	Six1-Eya2 inh	Akt phos inh	CCT modulator
Cc1ncc(CO)c(/C=N/NC(=O)c2ccccc2Br)c1O	-83*	-90*	i	1
O=C(Cn1cc(C(F)(F)F)ccc1=O)N/N=C/c1ccccc1O	-91*	?	i	-1
COCCn1c(C)cc(C(=O)COC(=O)c2ccc(Cl)c(S(N)(=O)=O)c2)c1C	-14	-5	i	-1
Oc1c(Cl)cc(Cl)c2cccnc12	-90*	-90*	i	-5
CCCCC(=O)OCc1c(-c2cccc(OC)c2)ncc2ccccc12	9	12	i	2
Cc1ncc(CO)c(/C=N/NC(=O)c2cc3c(s2)CCCC3)c1O	/	-88*	i	2
COc1ccccc1CC(NC(C)=O)C(=O)NC1CCN(C(=O)Nc2ccccc2F)CC1 (stereo not given)	0	-2	i	-2
COc1ccccc1CNc1nc(=S)[nH]c2cc(OC)c(OC)cc12	-85*	-81*	i	1
CCOc1ccc(C2CC(=O)NC3=C2C(=O)CCC3)cc1Cl (stereo not given)	11	1	-107%*	-7
CCN(CC)S(=O)(=O)c1ccc(C(C)NC(=O)Cc2c[nH]c3ccccc23)cc1 (stereo not given)	1	2	i	1
O=c1[nH]c(=S)[nH]cc1Oc1ccc(Cl)cc1Cl	/	-12	i	0
CCN(CC)C(=O)CSc1nnc(-c2ccccn2)n1Cc1ccccc1	3	7	i	2
COc1cc(OC)nc(-n2ncc(OC)c(Br)c2=O)n1	5	6	i	0
O=C(COC(=O)C1COc2ccccc2O1)NC1CCCCC1 (stereo not given)	14	8	i	-1
Cn1c(N)c(S(=O)(=O)NCc2ccccc2)c(=O)n(C)c1=O	0	42	i	0
Cc1ccc2oc3nc(C)c(C(=O)Nc4cccc(C(F)(F)F)c4)cc3c(=O)c2c1	-9	1	-93%*	-4
CCOC(=O)Cc1nnc(NC(=O)c2ccccc2OCC)s1	-1	-3	i	-3
COc1ccc(N2CC(C(=O)N3CCC4(CC3)CC(=O)c3ccccc3O4)CC2=O)cc1 (stereo not given)	-1	-2	i	-56*
CCCCNc1c([N+](=O)[O-])cc(C(=O)O)cc1[N+](=O)[O-]	-14	6	i	-1
O=C(NNc1ccc(Cl)cc1)C1CCC1	-2	-4	i	-36*
O=C(NNc1cc(Cl)cc(Cl)c1)C1CCC1	2	2	i	1
Cc1cccc(OCc2nc(-c3ccccn3)n[nH]2)c1	-89*	-94*	i	2
CC(CCc1ccccc1)NC(=O)COC(=O)c1cccnc1Cl (stereo not given)	-3	-14	i	-16
NC(c1csc(Nc2cc(NCCCO)ncn2)n1)c1ccccc1Cl (stereo not given)	-89*	-89*	i	1
O=C(NN=Cc1ccc(O)cc1O)c1ccccc1NS(=O)(=O)c1cccs1	-80*	?	i	0
SMILES	CtBP-E1A inh	Six1-Eya2 inh	Akt phos inh	CCT modulator
O=C(Nc1ccccn1)C(=O)Nc1ccccn1	3	4	i	-2
Cc1ccc(F)cc1NCC(=O)Nc1ccc(Cl)cc1F	12	7	i	-47*
Cc1nc(SCC(=O)Nc2ccc(F)cc2)c2oc3ccccc3c2n1	5	0	-90%*	0
CN1CCN(NS(=O)(=O)c2ccc(Cl)cc2)CC1	7	6	i	0
Cc1c(O)c(CN2CCCC2)cc2c1oc(=O)c1ccccc12	-13	-3	i	-1
COc1ccccc1C=NN1C(=O)CSC1=S	?	-27	i	-1
CCN(C(=O)COC(=O)CCC1CCCC1)c1c(N)n(Cc2ccccc2)c(=O)[nH]c1=O	11	-5	i	0
